From PubChem BioAssay (NCATS)
“And” between values parts separate entries of the source, which are not always exact repeats. Identical values can stand only once. Records with an inconclusive call do not appear. Where a structure was tested more than once in an assay, its records may differ in their call. Values without a mark were called inactive. The source made the active and inactive calls. Calls come from the whole dose curve; as a rule, active = well fitted curve in the direction sought with a large enough effect; inconclusive = small, poorly fitted or top-dose-only effect, or another doubt; inactive = no such curve, though single readings can be large; an effect the other way counts as inactive or inconclusive.

Experiments:
[1] = Viability qHTS for spleen associated tyrosine kinase inhibitor (SYKi) naive MV4-11 cells (AID 1963823); note: nearly all actives have a fitted effect of over 40% in size
Method in brief: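 Read-out: CellTiter-Glo luminescence. Exposure: 72 hr, 37 C, 5% CO2, 95% humidity. Cells: MV4-11 without SYK inhibitor history, 500/well, qHTS format.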

[2] = Cellular viability qHTS for adrenocortical cancer (ACC) cell line SW-13 (AID 1963989); conditions: SW-13 ACC cells viability, CellTiter-Glo, 48 h; activity (max response): hits give low values; note: nearly all actives have a fitted effect of over 65% in size;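 for activity (max response): cells grown in serum-free medium with ITS supplement; % is set by controls: 0 for no effect and ±100 for the full control effect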
Method in brief: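 Here, serum-free SW-13 cultures were dosed up to 46 uM. Following 48 h, ATP-dependent luminescence (CellTiter-Glo) reported viable cells, and logistic modeling produced IC50 values.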

[3] = Quantitative highthroughput screen to assess conditional lethalithy of P12 Ichikawa cells grown in Human Plasma-Like Medium with dialyzed fetal bovine serum (HPLM+ds) (AID 1963879); conditions: Potency: viability; note: nearly all actives have a fitted effect of over 35% in size; for Viability: series mostly up to about 46 µM
Method in brief: (§1)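 Each medium arm—HPLM with 10% dialyzed FBS, or RPMI1640 with 5 mM glucose and 10% untreated or dialyzed FBS—was screened against an 11-point, 3-fold compound titration for 48 h at 37 °C, with CellTiter-Glo luminescence as endpoint.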

[4] = Quantitative highthroughput screen to assess conditional lethalithy of SEM cells grown in Human Plasma-Like Medium with dialyzed fetal bovine serum (HPLM+ds) (AID 1963882); note: nearly all actives have a fitted effect of over 35% in size; for Viability: series mostly up to about 46 µM
Method in brief: as §1

[5] = Quantitative highthroughput screen to assess conditional lethalithy of SEM cells grown in RPMI1640 with dialyzed fetal bovine serum (RPMI+ds) (AID 1963884); note: nearly all actives have a fitted effect of over 35% in size;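 for Viability: series mostly up to about 46 µM; 100% = DMSO control wells and 0% = empty wells without cells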
Method in brief: as §1

[6] = Cellular viability qHTS for adrenocortical cancer (ACC) cell line NCI-H295R (AID 1963990); note: nearly all actives have a fitted effect of over 60% in size
Method in brief: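 Viability of NCI-H295R after 48 h of treatment (final up to 46 uM) measured through cellular ATP luminescence.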

[7] = Quantitative highthroughput screen to assess conditional lethalithy of P12 Ichikawa cells grown in RPMI1640 with untreated serum (RPMI+s) (AID 1963881); conditions: Potency: viability; note: nearly all actives have a fitted effect of over 35% in size
Method in brief: as §1

[8] = Quantitative highthroughput screen to assess conditional lethalithy of SEM cells grown in RPMI1640 with unreated serum (RPMI+s) (AID 1963883); note: nearly all actives have a fitted effect of over 35% in size
Method in brief: as §1

[9] = Quantitative highthroughput screen to assess conditional lethalithy of P12 Ichikawa cells grown in RPMI1640 with dialyzed fetal bovine serum (RPMI+ds) (AID 1963880); conditions: Potency: P12-Ichikawa viability; note: nearly all actives have a fitted effect of over 35% in size
Method in brief: as §1
Potency is the fitted concentration of half-maximal effect.

C#C[C@]1(O)CC[C@H]2[C@@H]3CCC4=CC(=O)CC[C@@H]4[C@H]3CC[C@@]21C
Potency [1]: inactive
activity (max response) [2]: 2.7%

CC(C)(C)C(=O)N1N=CC[C@H]1c1ccccc1
Potency [1]: 2.35 µM (active)
activity (max response) [2]: 3.19%

CN1C(CSCC(F)(F)F)Nc2cc(Cl)c(S(N)(=O)=O)cc2S1(=O)=O (stereo not given)
Potency [1]: inactive
activity (max response) [2]: -6.86%

c1ccc2c(c1)CCc1ccccc1N2
Potency [1]: inactive
activity (max response) [2]: -6.25%

CCOC(=O)C1=C[C@]2(CC)CCCN3CCc4c(n1c1ccccc41)[C@@H]32
Potency [1]: 13.3 µM (active)
Potency [3]: inactive
Potency [4]: inactive
Potency [5]: inactive

C[C@]1(c2nc3c(C(N)=O)cccc3[nH]2)CCCN1
Potency [1]: inactive
Potency [3]: inactive
Potency [4]: inactive
activity (max response) [2]: 7.65%
Potency [6]: inactive

C[C@]1(CO)CN(c2cc(C(=O)Nc3ccc4c(c3)-c3c(c(C(N)=O)nn3-c3ccc(F)cc3)CC4)c(Cl)cn2)C[C@@]1(C)CO
Potency [1]: 3.66 µM (active)
Potency [3]: 16.6 µM (active)
Potency [7]: 16.6 µM (active)
Potency [5]: 18.7 µM (active)

Oc1ccc([C@@H]2Oc3ccc(O)cc3[C@@H]3CCC[C@@H]32)cc1
Potency [1]: 5.8 µM (active)
Potency [3]: 13.2 µM (active)
Potency [7]: 11.8 µM (active)
Potency [5]: 10.5 µM (active)
Potency [6]: 7.08 µM (active)

Cc1cc(NS(=O)(=O)c2ccc(N)cc2)no1
Potency [1]: inactive
activity (max response) [2]: 13.2%

COc1ccccc1N1CCN(CCCCNC(=O)c2ccc(-c3ccc(C(C)=O)cc3)cc2)CC1
Potency [1]: inactive
activity (max response) [2]: -20.9%

CC(C)(O)CC(=O)NCCn1ccc2ncnc(Nc3ccc(Oc4cccc(C(F)(F)F)c4)c(Cl)c3)c21
Potency [1]: 14.6 µM (active) and 16.6 µM (active)
Potency [3]: 9.35 µM (active)
Potency [8]: 20.9 µM (active)
Potency [2]: 14.1 µM (active)

Cc1oc(-c2ccccc2)nc1CCC(=O)c1ccc(CC2SC(=O)NC2=O)cc1 (stereo not given)
Potency [1]: inactive
activity (max response) [2]: -12.1%

CCN1CCC(n2cc(CNc3cc(Cl)c4ncc(C#N)c(Nc5ccc(F)c(Cl)c5)c4c3)nn2)CC1
Potency [1]: 13 µM (active)
Potency [3]: 4.18 µM (active)
Potency [7]: 18.7 µM (active)
Potency [4]: 18.7 µM (active)
Potency [5]: 13.2 µM (active)
Potency [6]: 31.6 µM (active)

FC(F)(F)c1ccc(CNc2ccc(Cc3c[nH]c4ncc(Cl)cc34)cn2)cn1
Potency [1]: 146 nM (active) and 417 nM (active)
Potency [3]: 0.295 µM (active)
Potency [9]: 3.31 µM (active)
Potency [7]: 3.71 µM (active)
Potency [4]: 1.86 µM (active)
Potency [8]: 0.132 µM (active)

C[C@@]1(C(=O)Nc2ccc(F)nc2)CCCN1c1nc(Nc2cc(C3CC3)[nH]n2)c2cccn2n1
Potency [1]: 1.46 µM (active)
Potency [3]: 2.96 µM (active)
Potency [7]: 2.96 µM (active)
Potency [4]: 4.18 µM (active)
Potency [5]: 3.32 µM (active)
Potency [6]: 0.199 µM (active)

Cc1ccc(Nc2nccc(N(C)c3ccc4c(C)n(C)nc4c3)n2)cc1S(N)(=O)=O
Potency [1]: 0.742 µM (active)
Potency [4]: 16.6 µM (active)
Potency [8]: 14.8 µM (active)
Potency [5]: 14.8 µM (active)
activity (max response) [2]: -20.1%
Potency [6]: inactive

CCc1cc(/C(C)=N/OCc2ccc(C3CCCCC3)c(C(F)(F)F)c2)ccc1CN1CC(C(=O)O)C1
Potency [1]: 18.6 µM (active)
activity (max response) [2]: -17.6%

NS(=O)(=O)c1cc2c(cc1Cl)NC(CSCc1ccccc1)=NS2(=O)=O
Potency [1]: inactive
activity (max response) [2]: -2.17%

O=C1NC(=O)/C(=C\c2ccc(-c3ccc(F)cc3)o2)S1
Potency [1]: 14.8 µM (active)
activity (max response) [2]: 3.49%
Potency [6]: inactive

CCO[C@@H]1OC(=O)C[C@@H]1NC(=O)[C@@H]1CCCN1C(=O)[C@@H](NC(=O)c1ccc(N)c(Cl)c1)C(C)(C)C
Potency [1]: inactive
activity (max response) [2]: -11.3%
Potency [6]: inactive

CC(C(=O)O)c1ccc(/C=C2\CCCCC2=O)cc1 (stereo not given)
Potency [1]: inactive
activity (max response) [2]: 8.31%
Potency [6]: inactive

CCc1c(-c2ccccc2C)nc2c(C#N)c[nH]n2c1=O
Potency [1]: inactive
activity (max response) [2]: 6.89% and 1.74%
Potency [6]: inactive

Cc1cc2nc3c(=O)[nH]c(=O)nc-3n(C[C@H](O)[C@H](O)[C@H](O)CO)c2cc1C
Potency [1]: inactive
activity (max response) [2]: 8.72%

Cc1ncc(CO)c(CO)c1O
Potency [1]: 3.76 µM (active)
activity (max response) [2]: 1.35%
Potency [6]: inactive

NC(=O)c1ccc2[nH]ccc2c1
Potency [1]: inactive
activity (max response) [2]: -8.13%
Potency [6]: inactive

Cc1ccsc1C(=CCCN1CCC[C@@H](C(=O)O)C1)c1sccc1C
Potency [1]: inactive
activity (max response) [2]: 0.503% and 7.63%
Potency [6]: inactive

CCS(=O)(=O)Nc1ccc(Oc2ccc(F)cc2F)c(-c2cn(C)c(=O)c3[nH]ccc23)c1
Potency [1]: 0.0037 µM (active)
Potency [2]: 2 µM (active)
Potency [6]: 5.01 µM (active)

COc1ccc(C(=O)N2CCN(c3ccc4c(c3)CCC(=O)N4)CC2)cc1OC
Potency [1]: inactive
activity (max response) [2]: 5.3%
Potency [6]: inactive

CC(N)C(=O)OC(C)(C)Cc1ccc(Cl)cc1 (stereo not given)
Potency [1]: inactive
activity (max response) [2]: 12.9%
Potency [6]: inactive

CCC1=C[C@@H]2CN(C1)Cc1c([nH]c3ccccc13)[C@@](C(=O)OC)(c1cc3c(cc1OC)N(C)[C@H]1[C@@](O)(C(=O)OC)[C@H](OC(C)=O)[C@]4(CC)C=CCN5CC[C@]31[C@@H]54)C2
Potency [1]: 8.4 nM (active) and 91 nM (active)
Potency [2]: 0.143 µM (active)
activity (max response) [2]: -91.8%
Potency [6]: 20.6 nM (active) and 2.54 µM (active)

O=C1NC(=O)/C(=C/c2cccc(C(F)(F)F)c2)S1
Potency [1]: inactive
Potency [2]: 25.1 µM (active)

C=CC(=O)N1CCC[C@H](n2c(=O)n(-c3ccc(Oc4ccccc4)cc3)c3c(N)ncnc32)C1
Potency [1]: 1.05 µM (active)
Potency [2]: 3.98 µM (active)
Potency [6]: 8.91 µM (active)

O=C(O)c1ccc(CCCc2ccc(OCCc3ccc(F)cc3)cc2)o1
Potency [1]: 5.17 µM (active)
Potency [2]: 17.8 µM (active)

O=C(O)CN1C(=O)c2cccc3cccc(c23)C1=O
Potency [1]: inactive
activity (max response) [2]: -3.53%
Potency [6]: inactive

C[C@@H]1C[C@H]2[C@@H]3C[C@H](F)C4=CC(=O)C(Cl)=C[C@]4(C)[C@@]3(F)[C@@H](O)C[C@]2(C)[C@@]1(O)C(=O)CO
Potency [1]: 4.73 µM (active)
activity (max response) [2]: -6.49%
Potency [6]: inactive

Nc1ccc(C(=O)Oc2ccccc2)c(O)c1
Potency [1]: inactive
activity (max response) [2]: -6.48%
Potency [6]: inactive

O=C(O)Cc1ccc(OCCNC[C@H](O)c2ccccc2)cc1
Potency [1]: inactive
activity (max response) [2]: 0.46%
Potency [6]: inactive

O=C(c1ccccc1)c1ccccc1
Potency [1]: inactive
activity (max response) [2]: 13.9%
Potency [6]: inactive

COCc1c(C(C)C)nc(C(C)C)c(/C=C/[C@@H](O)C[C@@H](O)CC(=O)O)c1-c1ccc(F)cc1
Potency [1]: 0.168 µM (active)
Potency [2]: 2.59 µM (active)
Potency [6]: 1.16 µM (active)

O=C1NC(=O)C(c2ccccc2)(c2ccccc2)N1
Potency [1]: inactive
activity (max response) [2]: -5.02%
Potency [6]: inactive

OC[C@H]1O[C@@H]2O[C@H]3[C@H](O)[C@@H](O)[C@@H](O[C@H]4[C@H](O)[C@@H](O)[C@@H](O[C@H]5[C@H](O)[C@@H](O)[C@@H](O[C@H]6[C@H](O)[C@@H](O)[C@@H](O[C@H]7[C@H](O)[C@@H](O)[C@@H](O[C@H]8[C@H](O)[C@@H](O)[C@@H](O[C@H]1[C@H](O)[C@H]2O)O[C@@H]8CO)O[C@@H]7CO)O[C@@H]6CO)O[C@@H]5CO)O[C@@H]4CO)O[C@@H]3CO
Potency [1]: inactive
activity (max response) [2]: -1.71%
Potency [6]: inactive

O=C(O)c1ccccc1NCCc1ccccc1
Potency [1]: inactive
activity (max response) [2]: 9.86%
Potency [6]: inactive

COCCNCc1ccc(-c2cc3nccc(Oc4ccc(NC(=S)NC(=O)Cc5ccc(F)cc5)cc4F)c3s2)nc1
Potency [1]: 0.0164 µM (active)
Potency [2]: 28.2 µM (active)
Potency [6]: 12.6 µM (active)

Cc1cc(C)c(S(=O)(=O)N(CCc2cccc(Br)c2)Cc2ccc(-c3cccc(S(C)(=O)=O)c3)cc2)c(C)c1
Potency [1]: inactive
activity (max response) [2]: -27.1%
Potency [6]: inactive

CCOC(=O)Oc1ccc(CCNC(=O)[C@H](CCSC)NC(C)=O)cc1OC(=O)OCC
Potency [1]: inactive
activity (max response) [2]: 3.57%
Potency [6]: inactive

Cc1cccc(-c2[nH]c(CNc3ccccc3F)nc2-c2ccc3ncnn3c2)n1
Potency [1]: 13 µM (active)
activity (max response) [2]: -16.8%
Potency [6]: inactive

CC(C)COCC(CN(Cc1ccccc1)c1ccccc1)N1CCCC1 (stereo not given)
Potency [1]: 13.3 µM (active) and 14.8 µM (active)
Potency [2]: 4.11 µM (active) and 28.2 µM (active)
Potency [6]: 15.8 µM (active)

Cc1cc(CCCOc2c(C)cc(-c3noc(C(F)(F)F)n3)cc2C)on1
Potency [1]: inactive
activity (max response) [2]: -14.2%
Potency [6]: inactive

COc1ccc(-c2cc(=S)ss2)cc1
Potency [1]: inactive
activity (max response) [2]: -5.69%
Potency [6]: inactive

O=C1NCCN1CCN1CCC(c2cn(-c3ccc(F)cc3)c3ccc(Cl)cc23)CC1
Potency [1]: 0.668 µM (active)
Potency [2]: 10.3 µM (active)
Potency [6]: 4.11 µM (active)

CSCC[C@H](NC(=O)[C@H](Cc1c[nH]c2ccccc12)NC(=O)CCNC(=O)OC(C)(C)C)C(=O)N[C@@H](CC(=O)O)C(=O)N[C@@H](Cc1ccccc1)C(N)=O
Potency [1]: inactive
activity (max response) [2]: 1.93%

OCCn1cc(-c2ccc3c(c2)CC/C3=N\O)c(-c2ccncc2)n1
Potency [1]: 16.4 µM (active)
activity (max response) [2]: -9.16%
Potency [6]: inactive

O=C1c2ccccc2S(=O)(=O)N1CCCCN1CCN(c2ncccn2)CC1
Potency [1]: inactive
activity (max response) [2]: -8.3%
Potency [6]: inactive

CCN(CC)CCNC(C(=O)OCCC(C)C)c1ccccc1 (stereo not given)
Potency [1]: inactive
activity (max response) [2]: -2.2%
Potency [6]: inactive

COc1ccc(-c2c(C)nn3c(NCCN4CCOCC4)cc(C)nc23)cc1OC
Potency [1]: 8.33 µM (active)
activity (max response) [2]: 10.9%
Potency [6]: inactive

CCN1CCC[C@H]1CNC(=O)c1c(OC)ccc(Br)c1OC
Potency [1]: 6.68 µM (active)
activity (max response) [2]: -0.795%
Potency [6]: inactive
